Bioassay records from PubChem.
TDP1 inh: blocks human tyrosyl-DNA phosphodiesterase 1 | 350,000 compounds, 0.28% hits | Potency, µM (series often up to 130 µM), for inactives: at the highest dose activity change, negative = inhibition, hits mostly inhibitors | AID 485290 | recombinant TDP1, AlphaScreen DNA substrate cleavage; note: potency is the fitted concentration of half-maximal effect; nearly all actives have a fitted effect of over 40% in size
Target sequence (Q9NUW8 whole entry, looked up): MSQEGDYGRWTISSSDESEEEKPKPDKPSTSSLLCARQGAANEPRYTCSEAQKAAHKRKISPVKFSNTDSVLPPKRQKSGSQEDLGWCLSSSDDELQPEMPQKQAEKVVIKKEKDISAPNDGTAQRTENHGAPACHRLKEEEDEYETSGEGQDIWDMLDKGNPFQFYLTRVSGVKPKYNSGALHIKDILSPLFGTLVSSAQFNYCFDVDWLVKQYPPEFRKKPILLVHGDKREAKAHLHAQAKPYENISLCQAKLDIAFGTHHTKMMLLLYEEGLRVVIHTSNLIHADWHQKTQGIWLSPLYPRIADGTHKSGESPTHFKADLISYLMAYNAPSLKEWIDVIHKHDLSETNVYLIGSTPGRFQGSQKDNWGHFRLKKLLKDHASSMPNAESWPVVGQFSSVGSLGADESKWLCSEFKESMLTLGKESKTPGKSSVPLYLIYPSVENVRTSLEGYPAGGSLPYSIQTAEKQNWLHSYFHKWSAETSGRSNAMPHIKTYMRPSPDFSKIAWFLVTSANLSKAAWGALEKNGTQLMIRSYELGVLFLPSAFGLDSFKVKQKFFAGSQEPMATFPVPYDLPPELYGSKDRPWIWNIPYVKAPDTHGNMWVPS
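Tdp1 1 nM final; 15 min RT w/ cpd; substrate 15 nM, 5 min; beads 10 ug/ml, 10 min; AlphaScreen read. Neg ctrl: no enzyme.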
ELG1 repair inh: inhibitors of ELG1-dependent DNA repair in HEK293T cells; AID 504467; Potency, µM (top dose mostly 46.1 µM), without a hit: at the top dose activity change, negative = inhibition, most hits filed as inhibitors; 330,000 compounds, 2.3% hits; HEK293T ELG1-luciferase reporter, luminescence, 16 h; DNA damage induced by 5-fluorouridine; note: potency is the fitted concentration of half-maximal effect; nearly all actives have a fitted effect of over 55% in size
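Reporter activity after DNA damage by 5-fluorouridine is monitored. Compound-treated cells incubate 16 hr at 37 °C, then ONE-Glo is added for 30 min before luminescence reading.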
Giardia killer: kills Giardia lamblia | 340,000 compounds, 0.15% hits | Giardia lamblia trophozoite viability | activity change, % at 7.66 µM, hits read low; in the data active = activity change below about -80%; inconclusive = between about -30% and that limit;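 note: parasites exposed to compound for two days anaerobically before the ATP read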
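Luminescent ATP signal served as the viability read-out, measured 15-30 min after adding ATP detection reagent to trophozoites that had been incubated with compounds for 48 hrs at 37 deg C anaerobically at 100 cells/well.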
TDP1 cell noCPT: qHTS for Inhibitors of human tyrosyl-DNA phosphodiesterase 1 (TDP1): qHTS in cells in absence of CPT | DT40 Tdp1-/- hTDP1 cells, no CPT, ATP luminescence, 48 h | 420,000 compounds, 15% hits | Potency, µM (titrated, usually from 46.2 µM), for inactives: at the top dose activity change, negative = growth inhibition, actives largely listed as inhibitors; note: potency is the fitted concentration of half-maximal effect; nearly all actives have a fitted effect of over 55% in size
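Cells were dispensed at 400 per well, compounds added by pin tool, plates incubated ≥48 hr at 37 °C, then CellTiter-Glo added for 30 min at room temperature before luminescence reading. Line: DT40 Tdp1-/- complemented with hTDP1; camptothecin omitted.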
IL1B secr inh: inflammasome signaling inhibition, IL-1 beta readout. 360,000 compounds, 4.7% hits. THP-1 LPS/ATP IL-1B secretion, AlphaLISA, 16 h; hits give low values. AID 743279. activity change, % at 57.5 µM; in the data active = activity change below about -50%; inconclusive = mostly about -30% to -49%
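Secreted IL-1B measured by AlphaLISA bead assay after 16 h compound exposure of THP-1 cells; compounds (final up to 57.5 uM) added 1 h before LPS (250 ng/mL) and ATP (1.25 mM) stimulation; lower signal means less secretion.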
DT40 TDP1 CPT: DT40-hTDP1 cell growth loss with CPT. chicken DT40 Tdp1-/-;hTDP1 cells + 20 nM CPT, ATP luminescence, 48 h. Potency, µM (highest dose often 46.2 µM), without a hit: at the top dose activity change, negative = growth inhibition, most hits filed as inhibitors. 420,000 compounds, 12% hits. AID 686979; note: potency is the fitted concentration of half-maximal effect; nearly all actives have a fitted effect of over 55% in size
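Chicken DT40 Tdp1-/- cells stably complemented with human TDP1 were seeded at 400 cells/well in medium containing 20 nM camptothecin, exposed to pin-transferred compounds, and grown at 37 °C for at least 48 hr. Viability was read as ATP luminescence.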
* hit, by the source's call; i = inactive; u = inconclusive; x = no result given; [ ] = dose if it differs, or a comment. In the library only some 19% were active in any assay of this set; here they are far more common. Unless noted, calls come from the whole dose curve; as a rule, active = well fitted curve in the direction sought with a large enough effect; inconclusive = small, poorly fitted or top-dose-only effect, or another doubt; inactive = no such curve, though single readings can be large; an effect the other way counts as inactive or inconclusive. % is set by controls: 0 for no effect and ±100 for the full control effect.

SMILES | TDP1 inh | ELG1 repair inh | Giardia killer | TDP1 cell noCPT | IL1B secr inh | DT40 TDP1 CPT
CCOC(=O)C1CCCN(C(=O)Cn2ncc3c4ccccc4n(Cc4ccc(F)cc4)c3c2=O)C1 (centres undefined) | 5.1% | x | x | 14.6µM* | x | 23.1µM*
COc1cc(=O)[nH]c(SC(C)C(=O)Nc2cc(C)on2)n1 (centres undefined) | x | 16.8% | 6.2 | -18.3% | 11.2 | -7.3%
CCCn1c(CCCNC(=O)c2ccccc2OC)nc2ccccc21 | 5.9% | x | x | 18.4µM* | x | u
C[C@H](CO)N1C[C@H](C)[C@@H](CN(C)Cc2ccncc2)Oc2c(NC(=O)Cc3ccccc3)cccc2C1=O | 1.6% | -11.7% | -9.1 | u | 17.5 | u
Cc1oc2cc3oc(=O)c(CCC(=O)NCCCn4ccnc4)c(C)c3cc2c1C | x | -5.0% | 4.3 | 23.1µM* | -51.6* | u
Cc1ccc(C)c(OCCn2c(=O)c3c(ncn3C3CCCC3)n(Cc3ccccc3)c2=O)c1 | 2.8% | 20.6µM* | -20.0 | u | -8.0 | u
CCCC(=O)Nc1nc2ccc(NC(=O)c3ccc(Br)o3)cc2s1 | 6.5% | u | -2.0 | 23.1µM* | -60.9* | u
CC(=O)Nc1ccc(NC(=O)CSc2nc3ccccc3nc2N2CCC(C)CC2)cc1 | 3.2% | -12.2% | 16.2 | u | 17.6 | 5.1%
CC(C)=CCn1cnc2c1C(NOCc1ccccc1)=NCN2 | 10.6% | x | x | x | x | x
CC(C)(C)NC(=S)N/N=C/c1cccnc1 | x | 12.1% | 7.1 | 25.9µM* | -1.4 | 14.6µM*
O=C1C(c2[nH]c3ccc(S(=O)(=O)O)cc3c2O)=Nc2ccc(S(=O)(=O)O)cc21 | u | x | x | -17.1% | x | -19.2%
CCOC(=O)[C@]12CCC=C1N(Cc1ccco1)C(=O)[C@H](CC(=O)NCCCN1CCCC1=O)C2 | x | x | x | -0.2% | 39.8 | -0.5%
O=C(NCCO)c1ccc2nc(-c3ccco3)c(-c3ccco3)nc2c1 | x | -21.9% | 3.7 | 20.6µM* | -6.3 | u
Cc1ccc(-n2nnc(C(=O)Nc3cc(F)ccc3F)c2C)cc1F | 2.9% | x | x | u | x | -29.6%
CCOc1cc(C(=O)Nc2ccccc2F)cc(Br)c1OCC | 0.0% | u | 0.7 | u | 0.0 | 20.6µM*
COc1ccccc1CCC(=O)Nc1ccc2c(c1)CN(Cc1ccc(CO)o1)CC2 | 4.0% | 1.7% | -9.0 | u | i | u
CCc1cc(C(=O)N/N=C/c2ccc(O)cc2O)c2ccccc2n1 | 3.4% | u | 7.2 | u | 130.7 | 8.2µM*
COc1ccccc1NCc1nnc(-c2ccccc2)o1 | x | 0.0% | 10.6 | -14.5% | -1.4 | 15.9%
OC(c1ccc(F)c(F)c1)c1nc(-c2ccc3c(c2)OCO3)cs1 (centres undefined) | x | x | x | u | -15.5 | 20.6µM*
COc1cc(/C=C/C(=O)O)cc(S(=O)(=O)N2CCCc3ccccc32)c1OC | -6.0% | 0.0% | 23.6 | u | 0.0 | u
O=C(OCC1CCCO1)c1ccc2c(c1)N(Cc1ccccc1Cl)C(=O)c1ccccc1S2(=O)=O (centres undefined) | 2.6% | x | x | -24.4% | x | -17.8%
COc1ccc2[nH]c(C)cc(=O)c2c1 | -4.9% | -1.0% | 11.3 | u | 17.7 | -24.7%
Cc1ccc(C(=O)O)cc1NS(=O)(=O)c1ccc2ccccc2c1 | x | 17.2% | -4.7 | 0.1% | 33.8 | 7.0%
CC(O)(COc1ccccc1)c1ccc2c(c1)CN(C/C=C/c1ccco1)CCO2 (centres undefined) | x | x | x | u | x | -10.9%[9.04 µM]
CC(=O)c1cccc(NC(=O)C2=CN3CCS(=O)(=O)N=C3C=C2)c1 | 0.1% | u | 0.2 | 0.1% | 13.6 | 14.8%
SMILES | TDP1 inh | ELG1 repair inh | Giardia killer | TDP1 cell noCPT | IL1B secr inh | DT40 TDP1 CPT
O=C(COC(=O)c1ccccc1O)NCCc1c[nH]c2ccccc12 | 2.1% | 0.6% | -0.8 | u | -0.6 | -26.8%
CC1CCCC(C)N1S(=O)(=O)c1ccc(S(=O)(=O)NCCc2ccncc2)cc1 (centres undefined) | 8.7% | -17.7% | 7.6 | u | u | u
FC(F)(F)c1cnc(NNC(=S)Nc2cccnc2)c(Cl)c1 | 7.5% | u | 20.5 | 20.6µM* | 41.2 | u
COc1ccccc1NC(=S)N(CCN1CCOCC1)Cc1ccccc1F | 0.0% | 3.1% | 2.1 | u | -10.0 | -0.9%
CCn1c(=S)sc2c(=O)n(CC(=O)NCCCc3ccccc3)c(C)nc21 | x | u | -4.3 | 0.8% | 50.9 | -24.1%
CC(C)[C@H](NC(=O)c1nn(Cc2ccccc2)c(=O)c2ccccc12)C(=O)O | 3.7%[0.0935 µM] | 15.4% | -1.8 | -4.1% | 20.7 | 12.3%
Cc1ccc2nc(-c3ccc(SCC(=O)Nc4nnc(C)s4)nc3)[nH]c2c1 | -1.1% | u | -7.4 | 14.6µM* | -95.1* | u
CSCC[C@H](NC(=O)[C@H](Cc1ccccc1)NC(=O)[C@H](Cc1cnc[nH]1)NC(=O)CNC(=O)[C@@H](NC(=O)[C@H](C)NC(=O)[C@H](Cc1c[nH]c2ccccc12)NC(=O)[C@H](CCC(N)=O)NC(=O)[C@@H]1CCCN1C(=O)[C@@H](NC(=O)[C@@H]1CCC(=O)N1)C(C)C)C(C)C)C(N)=O | 3.0% | x | x | x | x | x
C#Cc1ccc2c(c1)COc1c3ccccc3nn1-2 | x | x | -13.4 | u | -6.7 | 10.3µM*
